Only some compounds are listed: those with a hit (about 3.7% of all), similar ones and a draw of the others.
tim23-1 inh: inhibits growth of tim23-1 mutant yeast | S. cerevisiae tim23-1 growth, BacTiter-Glo luminescence, 24 h | inhibition, % at 20 µM | 1.3% of 330,000 active | AID 463212;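 active = growth inhibition of the mutant yeast at or above 50%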;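 note: temperature-sensitive mutant grown at 25 °C; plate controls were DMSO-treated mutant yeast for no effect and medium wells lacking yeast for full effect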
tim10-1 inh: growth inhibitors of tim10-1 mutant yeast. inhibition, % at 20 µM. 2.2% of 330,000 active. S. cerevisiae tim10-1 ts strain growth, BacTiter-Glo, 24 h;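 active = inhibition of at least 40%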;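 note: mutant grown at 25 °C; 0% = DMSO wells with yeast and 100% = wells holding no yeast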
TIM10 inh: growth inhibitors of TIM10 yeast strain. S. cerevisiae TIM10 strain growth, BacTiter-Glo luminescence, 24 h. inhibition, % at 10 µM. 1.4% of 330,000 active. AID 463195;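 active = inhibition of 40% or more at the single tested concentration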;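 note: wild-type TIM10 isogenic control strain grown at permissive 25 °C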
PfHsp90 set2: reduces growth (ATP signal) of yeast expressing P. falciparum Hsp90; S. cerevisiae expressing PfHsp90, BacTiter-Glo ATP, 48 h; yeast lacking PDR1 and PDR3 efflux regulators; AID 504621; inhibition, % at 9.4 µM; 0.32% of 310,000 active;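 active = every replicate shows inhibition above about 80%, whatever the replicate mean, limit read from the data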;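 note: 0% = DMSO neutral controls and 100% = 20 µM radicicol positive controls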
NALP3 yeast inh: NALP3 inhibition in yeast; Yeast reconstituted NLRP3/ASC/caspase-1, beta-gal luminescence, 24 h; inhibition, % at 10 µM; 0.39% of 330,000 active;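 active = inhibition of 50% or more; inactive = inhibition below 50%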;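 note: plate controls were induced DMSO wells for no effect and uninduced yeast grown without galactose for full effect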
tim10-1 confirm: confirmation of tim10-1 mutant yeast growth inhibitors; inhibition, % at 20 µM; 56% of 7,400 active; AID 463213; S. cerevisiae tim10-1 ts strain growth, BacTiter-Glo, 24 h; shares compounds with tim10-1 inh;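 active = inhibition of yeast growth at or above a set limit in either of two repeat tests at 20 µM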;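 note: tim10-1 mutant grown at permissive 25 °C to find synthetic lethal compounds; 0% = DMSO yeast wells and 100% = medium wells without yeast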
Starred values were filed as active, the others as inactive; / = not tested or not shown.

SMILES	tim23-1 inh	tim10-1 inh	TIM10 inh	PfHsp90 set2	NALP3 yeast inh	tim10-1 confirm
CCCNC(=O)c1sc2c(c1C(=O)Nc1ccccn1)CCCC2	38	47*	15	4	11	27
O=C(NNC(=S)NC1CCCCC1)c1sc2ccccc2c1Cl	46	50*	25	-34	-6	32
COC(=O)c1sccc1NC(=O)CC1C(=O)NCCN1C(=O)Nc1cc(Cl)ccc1OC (centres undefined)	6	9	15	/	7	/
Cc1ccc(C(=O)NC(C)c2ccncc2)o1 (centres undefined)	4	-7	8	13	20	/
CC(=O)c1ccc(NC(=O)C2CCN(S(=O)(=O)c3cccc4cccnc34)CC2)cc1	37	41*	18	7	3	29
COc1cc2c(cc1OC)C(C)N(C(=O)c1cc3c(C)cc(C)cc3[nH]1)CC2 (centres undefined)	39	41*	21	-14	13	10
Cc1ccc(N2C(=O)CC(N(O)C3CC(=O)N(c4ccc(C)cc4)C3=O)C2=O)cc1 (centres undefined)	12	12	4	-6	-3	/
O=C(N/N=C\c1ccc(F)cc1)c1csnn1	-9	-30	-1	10	21	/
CC(=O)Nc1ccc(NS(=O)(=O)c2ccc(Cl)s2)cc1	11	2	0	-16	7	/
CCCc1ccc2oc(C(=O)N3CCC(C(N)=O)(N4CCCCC4)CC3)c(C)c2c1	42	42*	22	2	-1	27
O=C(Nc1ccccc1Br)C1CC(=O)N(c2ccc3c4c(cccc24)CC3)C1 (centres undefined)	30	41*	32	-10	15	33*
COc1ccc(C(=O)Nc2nc3nccc(-c4ccccc4)n3n2)cc1	-20	-34	-10	4	4	/
CC(=O)O[C@]1(C(C)=O)CC[C@H]2[C@@H]3C=CC4=CC(=O)C=C[C@]4(C)[C@H]3CC[C@@]21C	34	40*	10	-11	-6	5
CC(OC(=O)CN1C(=O)C2CC=CCC2C1=O)C(=O)Nc1ccc(F)cc1Cl (centres undefined)	17	-6	-7	-2	19	/
COc1ccc(C2c3sc(=O)[nH]c3SCC2C(N)=O)cc1 (centres undefined)	-1	1	10	-15	5	/
CCN(CC)CCNC(=O)c1ccc(NC(=O)c2ccccc2-c2ccc(C(F)(F)F)cc2)cc1	16	18	-4	3	4	/
O=C1C(c2ccc(F)cc2)N(Cc2ccc3c(c2)OCO3)C(=O)CN1C1CCCCC1 (centres undefined)	29	40*	17	-15	5	30
O=S(=O)(NCc1ccc(F)cc1)c1ccc2c(c1)OCCO2	37	53*	28	/	11	37*
O=C(COc1ccc(S(=O)(=O)NC2CCCCC2)cc1)N1CCN(c2cccc(Cl)c2)CC1	25	46*	18	23	3	21
CCO[C@@H]1OC(C(=O)NC2CC2)=C[C@H](c2coc3ccccc3c2=O)[C@H]1CCCO	23	21	6	-5	-1	/
CCc1noc(C)c1C(=O)N1CCC(CCC(=O)Nc2cccc(OC)c2)CC1	-12	-24	-3	3	4	/
CN1C(=O)C(=O)/C(=C(/O)c2ccccc2)C1c1ccc([N+](=O)[O-])cc1 (centres undefined)	-4	-18	-4	2	-7	/
Cc1cc(C)cc(NC(=O)CCc2c(C)nn(-c3ccc(N4CCOCC4)nn3)c2C)c1	12	26	-1	-1	27	/
N#Cc1ccc(S(=O)(=O)NCCc2ccncc2)cc1	/	/	/	9	/	/
Nc1c(-c2ccc(Cl)cc2)cnn1-c1cccc(C(F)(F)F)c1	9	2	-28	10	35	/
SMILES	tim23-1 inh	tim10-1 inh	TIM10 inh	PfHsp90 set2	NALP3 yeast inh	tim10-1 confirm
COc1ccc(/C=C2\CCCC3C2=NC(=S)NC3c2ccc(OC)cc2)cc1 (centres undefined)	50	46*	24	-8	4	28
CC(C)OC(=O)/C(C#N)=C/c1c[nH]c2ccccc12	32	42*	10	-11	9	28
CCN(CC)C(=O)Oc1ccc2c(=O)c(-c3ccccc3)coc2c1	21	54*	25	11	37	41*
Cc1sc2nc[nH]c(=S)c2c1-c1ccccc1	-4	40*	25	-20	4	-1
Cc1c(/C=C/C(=O)c2ccccc2O)cnn1C	39	50*	37	14	30	39*
CCOC(=O)Nc1ccc(N2CCOCC2)c(S(=O)(=O)N2CCOCC2)c1	7	6	3	-23	3	/
Cc1cc(F)ccc1S(=O)(=O)Nc1nc2ccccc2nc1Cl	13	11	16	-88	-2	/
COc1ccc(-c2cc(=O)oc3cc(OCC(=O)NCC4CCC(C(=O)O)CC4)ccc23)cc1 (centres undefined)	3	2	0	16	2	/
O=c1c2c([nH]n1-c1ccccc1)CCCC2	39	46*	20	-32	-12	27
CC(C)C(=O)Nc1cccc(COc2cccc(CN(Cc3ccccc3)C(=O)OC(C)(C)C)c2)c1	/	/	/	18	/	/
CC1CCN(S(=O)(=O)c2ccc3c(c2)NC(=O)CS3)CC1	46	42*	23	-2	3	23
O=C(CCN1Cc2ccccc2C1)c1ccc2c(c1)OCCO2	29	32	-4	-1	3	/
CCCCNC(=O)Oc1cc(CCl)on1	11	7	2	/	-14	/
Cc1ccc(-c2cc(-c3ccccc3Cl)c(C#N)c(N)n2)o1	48	41*	34	1	7	25
O=c1oc2ccccc2c(O)c1Sc1c(O)c2ccccc2oc1=O	/	/	/	27	/	/
O=C(CCl)Nc1c(C(=O)Nc2ccc3c(c2)OCCO3)oc2ccccc12	48	42*	39	-2	29	21
COc1ccc(C(=O)/C=C/c2ccccc2)c(OC)c1	26	40*	14	1	23	21
O=C1CCC[C@@H]2[C@H]3CCC[N+]4([O-])CCC[C@@H](CN12)[C@@H]34 (some centres undefined)	0	4	-13	-2	1	/
COc1ccc(/C(N)=N/OC(=O)C2CCCCC2)cc1	25	51*	34	0	24	31*
CC(Sc1nnc(N)s1)C(=O)NC1CCCCC1C (centres undefined)	-3	-14	1	/	9	/
O=c1[nH]c2cc3ccccc3cc2nc1C(F)(F)F	6	42*	17	15	-21	-9
Cc1cc2c(cc1C)C(c1cc(Br)ccc1F)CC(=O)N2 (centres undefined)	25	45*	9	22	14	28
Cc1ccc(CCNS(=O)(=O)c2cc(Br)cnc2N)cc1	17	10	8	10	-1	/

Screens from PubChem BioAssay.
